Most compounds without a hit are left out; they make up all but 3.3% or so of the library.
Gli-Sufu block: Gli-Sufu pathway antagonists, primary screen, luciferase luminescence, Sufu-KO-LIGHT cells, uHTS. Sufu-KO-LIGHT fibroblasts, Gli luciferase reporter luminescence. inhibition, % at 5 µM. 0.74% of 340,000 active. AID 588413, 2011;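 active = inhibition above about 55%, limit read from the data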
SMARCA2 act: SMARCA2 (BRM) function activators, primary screen, cell-based, luminescence, high throughput. MG213 cells, MMTV-luciferase reporter, dexamethasone, overnight. activation, % at 9.1 µM. 1% of 370,000 active. AID 652017, 2013; in the data active = activation above about 7.8%
Jurkat NFkB inh: inhibitors of induced NF-kB luciferase reporter, primary screen, TCR NF-kB activation inhibitor project, cell-based, luminescence, uHTS | Jurkat, PMA/ionomycin-induced NF-kB luciferase reporter | inhibition, % at 4 µM | 0.53% of 330,000 active | AID 435003, 2010; in the data active = inhibition above about 50%
esBAF inh: Bmi1 luciferase reporter increase in mESCs, primary screen, esBAF inhibitor project, mouse ES cells, Bmi1 luciferase knock-in, single point | 24 h; 100% = twice the neutral-well signal | reporter increase, % at 12.5 µM | 2% of 350,000 active | AID 602393, 2012; in the data active = activation above about 40%;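 note: a rise in the Bmi1 reporter signal indicates esBAF inhibition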
697 NFkB inh: inhibitors of PMA/ionomycin-induced NF-kB reporter, 697 cells, primary screen, B-cell NF-kB inhibitor project, cell-based, luminescence, uHTS | AID 435022, 2010 | inhibition, % at 4 µM | 697 B-cell NF-kB luciferase reporter, 16 h | 0.33% of 330,000 active; in the data active = inhibition above about 35%
Hits are given with their value.

How did S=C1NC(c2ccccc2)=NCN1c1ccccc1 do in these assays?
Gli-Sufu block: inactive; SMARCA2 act: inactive; Jurkat NFkB inh: inactive; esBAF inh: 58; 697 NFkB inh: inactive

What do the screens show for `Cc1ccc(C2=CSC3=NNC4(CCCCC4)NN23)cc1`?
Gli-Sufu block: inactive; SMARCA2 act: inactive; Jurkat NFkB inh: inactive; esBAF inh: 66; 697 NFkB inh: inactive

Results for COc1ccccc1Cc1c(-c2ccc(OC)c(OC)c2)nc2c3ccccc3ccn12 ?
SMARCA2 act: inactive; esBAF inh: inactive

Results for O=C(N/N=C/c1cccc(F)c1)c1ccc(Cl)cc1 ?
Gli-Sufu block: inactive; SMARCA2 act: inactive; Jurkat NFkB inh: inactive; esBAF inh: 69; 697 NFkB inh: inactive

How did Cc1ccc(C(=O)Nc2ccc3nc(C)sc3c2)s1 do in these assays?
Gli-Sufu block: inactive; SMARCA2 act: inactive; Jurkat NFkB inh: inactive; esBAF inh: 58; 697 NFkB inh: inactive

What do the screens show for `CN(C)CCn1c(NC(=O)c2ccc(Cl)cc2)nc2ccccc21`?
Gli-Sufu block: inactive; SMARCA2 act: inactive; Jurkat NFkB inh: inactive; esBAF inh: 56; 697 NFkB inh: inactive

Results for O=C1CC(NS(=O)(=O)c2cccs2)CN1c1ccc(F)cc1 (stereo not drawn) ?
Gli-Sufu block: inactive; SMARCA2 act: inactive; Jurkat NFkB inh: inactive; esBAF inh: 47; 697 NFkB inh: inactive

What do the screens show for `C[C@H](CO)N1C[C@H](C)[C@@H](CN(C)C(=O)C2CC2)Oc2cc(-c3ccc(F)cc3)ccc2S1(=O)=O`?
esBAF inh: inactive

Results for CN(C)CC(=O)N[C@@H]1C=C[C@@H](CC(=O)NCCN2CCCCC2)O[C@@H]1CO ?
SMARCA2 act: 7.8; esBAF inh: inactive

What do the screens show for `N=c1c2c(-c3ccccc3)c(-c3ccccc3)n(Cc3ccco3)c2ncn1CCO`?
Gli-Sufu block: inactive; SMARCA2 act: inactive; Jurkat NFkB inh: inactive; esBAF inh: inactive; 697 NFkB inh: inactive

What do the screens show for `CO[C@H]1CN(C)C(=O)c2ccc(NS(C)(=O)=O)cc2OC[C@H](C)N(Cc2ccccc2)C[C@H]1C`?
esBAF inh: inactive

How did COc1ccccc1NC(=S)NN=C(C)c1ccccn1 do in these assays?
Gli-Sufu block: 85; SMARCA2 act: inactive; esBAF inh: inactive

How did NC(c1ccc(F)c(F)c1)c1nc(-c2ccc3ccccc3c2)cs1 (stereo not drawn) do in these assays?
SMARCA2 act: inactive; esBAF inh: inactive

What do the screens show for `COCCN1Cc2cc3cc(C)ccc3nc2SC1=Nc1ccc(OC)cc1`?
Gli-Sufu block: inactive; SMARCA2 act: inactive; Jurkat NFkB inh: inactive; 697 NFkB inh: inactive

How did C(#Cc1ccccc1)Cn1nnc2ccccc21 do in these assays?
Gli-Sufu block: inactive; SMARCA2 act: inactive; Jurkat NFkB inh: inactive; esBAF inh: 59.7; 697 NFkB inh: inactive

What do the screens show for `CCOC(=O)Cn1c(-c2ccccn2)nc2ccccc21`?
Gli-Sufu block: inactive; SMARCA2 act: inactive; Jurkat NFkB inh: inactive; esBAF inh: inactive; 697 NFkB inh: inactive

How did CC(C)c1cc(C(=O)Nc2cc(Cl)ccc2O)no1 do in these assays?
Gli-Sufu block: inactive; SMARCA2 act: inactive; Jurkat NFkB inh: inactive; esBAF inh: 55; 697 NFkB inh: inactive

Results for O=C1CN(CN2CCCCC2)C(=O)CN1CN1CCCCC1 ?
SMARCA2 act: inactive

Results for c1ccc(COc2ccc(OCCCCN3CCCC3)cc2)cc1 ?
Gli-Sufu block: inactive; SMARCA2 act: 19.3; Jurkat NFkB inh: inactive; 697 NFkB inh: inactive

What do the screens show for `CCNC(=O)C[C@@H]1CC[C@@H](NC(=O)C2CCOCC2)[C@@H](CO)O1`?
esBAF inh: inactive

Results for Fc1cccc(Cc2c(-c3ccco3)nc3c4ccccc4ccn23)c1 ?
SMARCA2 act: inactive; esBAF inh: 72.2

How did Cc1nn(CCOc2ccccc2)c(=O)n1-c1ccccc1 do in these assays?
Gli-Sufu block: inactive; SMARCA2 act: inactive; Jurkat NFkB inh: inactive; esBAF inh: 43; 697 NFkB inh: inactive

Results for COc1ccc(NC(=O)N(C)C[C@H]2Oc3cc(C#CCC(C)C)ccc3S(=O)(=O)N([C@@H](C)CO)C[C@H]2C)cc1 ?
esBAF inh: inactive

Results for C[C@H](CO)N1C[C@H](C)[C@H](CN(C)S(=O)(=O)c2cccs2)Oc2ccc(N(C)C)cc2CC1=O ?
esBAF inh: inactive

What do the screens show for `CNC[C@H]1OCCCC[C@H](C)Oc2ccc(NS(=O)(=O)c3ccc(OC)cc3)cc2C(=O)N([C@@H](C)CO)C[C@@H]1C`?
esBAF inh: inactive

How did Cc1nc2ncnn2c(C)c1CCC(=O)N1CCc2ccccc2C1 do in these assays?
Gli-Sufu block: inactive; SMARCA2 act: 7.9; Jurkat NFkB inh: inactive; esBAF inh: inactive; 697 NFkB inh: inactive

How did CCCc1cc(=O)oc2cc(OCC(=O)NCCCn3ccnc3)ccc12 do in these assays?
Gli-Sufu block: inactive; SMARCA2 act: inactive; Jurkat NFkB inh: inactive; esBAF inh: inactive; 697 NFkB inh: inactive

Results for CC(C)(C)NC(=O)c1ccc2c(c1)C(=O)N(C1CCCCC1)C2=O ?
Gli-Sufu block: inactive; SMARCA2 act: inactive; Jurkat NFkB inh: inactive; esBAF inh: 43; 697 NFkB inh: inactive

Results for O=C(C[C@@H]1C[C@H]2c3cc(NC(=O)Nc4ccc(C(F)(F)F)cc4)ccc3O[C@H]2[C@H](CO)O1)NCCc1ccccc1 ?
esBAF inh: inactive

What do the screens show for `COc1ccc(NC(=O)Nc2cccc3c2O[C@@H](CN(C)S(C)(=O)=O)[C@@H](C)CN([C@H](C)CO)C3=O)cc1`?
esBAF inh: inactive

How did O=C(C[C@@H]1C=C[C@@H](NS(=O)(=O)c2ccc(F)cc2)[C@@H](CO)O1)NCc1ccncn1 do in these assays?
esBAF inh: inactive

What do the screens show for `N#Cc1ccc(NC(=S)/N=C(\N)c2ccccc2)cc1`?
SMARCA2 act: inactive; esBAF inh: inconclusive

Results for Cc1cccc(NC(=O)c2cc(-c3ccc(C)c(C)c3O)n[nH]2)c1 ?
Gli-Sufu block: inactive; SMARCA2 act: inactive; Jurkat NFkB inh: inactive; esBAF inh: 43; 697 NFkB inh: inactive

What do the screens show for `COc1ccc(O)c(C(=O)c2cnn(-c3ccccc3)c2)c1`?
Gli-Sufu block: inactive; SMARCA2 act: inactive; Jurkat NFkB inh: inactive; esBAF inh: 53; 697 NFkB inh: inactive

What do the screens show for `COc1cccc(C(=O)NC(=S)Nc2ccc(N(C)C)cc2)c1`?
Gli-Sufu block: inactive; SMARCA2 act: inactive; Jurkat NFkB inh: inactive; esBAF inh: 61; 697 NFkB inh: inactive

Results for COCCCNC(=S)Nc1ccc(OC(F)F)cc1C ?
Gli-Sufu block: inactive; SMARCA2 act: inactive; Jurkat NFkB inh: inactive; esBAF inh: inactive; 697 NFkB inh: inactive
